Shown is part of a subset that was picked to be rich in hits.
FECH inh – blocks human mitochondrial ferrochelatase activity | P22830 | purified FECH, Ni-mesoporphyrin absorbance 550 nm | calls only at 10 µM (by protocol) | 3.3% of 20,000 active | AID 1671448;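 active = enzyme reaction rate more than 3 SD below the solvent-only control wells on the same plate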;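 note: lower slope than DMSO wells means FECH inhibition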
Target sequence (P22830 whole entry, looked up): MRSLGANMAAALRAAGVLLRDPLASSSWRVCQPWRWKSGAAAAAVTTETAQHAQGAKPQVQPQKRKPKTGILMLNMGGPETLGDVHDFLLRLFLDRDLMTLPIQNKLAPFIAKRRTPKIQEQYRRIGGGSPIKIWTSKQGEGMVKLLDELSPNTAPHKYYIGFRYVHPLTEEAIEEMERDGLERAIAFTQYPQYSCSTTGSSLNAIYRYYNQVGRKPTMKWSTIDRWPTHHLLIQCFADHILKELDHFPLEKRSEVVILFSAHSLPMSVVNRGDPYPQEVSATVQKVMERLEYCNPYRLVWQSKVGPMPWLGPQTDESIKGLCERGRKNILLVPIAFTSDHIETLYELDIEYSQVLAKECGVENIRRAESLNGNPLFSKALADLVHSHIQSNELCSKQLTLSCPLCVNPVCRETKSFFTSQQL
Active calls of the source: *; i = inactive; + = active, no number.

SMILES	FECH inh
Cc1nc2ncnn2c(Sc2ccccc2NC(=O)c2ccc(Br)cc2)c1C	i
Cc1cccc(CN2CCCN(CC(=O)Nc3ccccc3)S2(=O)=O)c1	i
O=C1CN(Cc2cccc(Br)c2)S(=O)(=O)c2ccccc2N1Cc1cccc(F)c1	i
Cc1cccc(CN2CCCN(CC(=O)Nc3cccc(Br)c3)S2(=O)=O)c1	i
CCc1cc(CN(C)C2CCN(C(=O)c3ccccn3)CC2)on1	i
COCCNC(=O)CN1c2ccc(Br)cc2-c2ccccc2S1(=O)=O	+
CCCc1c(C)nc2ncnn2c1Sc1ccccc1NC(=O)c1ccco1	i
O=C1CC(=O)Nc2cc(S(=O)(=O)N3CCN(c4ccc(F)cc4)CC3)ccc2N1	+
O=S(=O)(NCc1nc2cccnc2n1C1CCCCC1)c1ccccc1	i
CCCc1ncncc1C(=O)NC1CC(=O)N(Cc2ccccc2Cl)C1 (stereo not drawn)	i
Cc1ccc(C(=O)N2CC(c3ccccn3)C2)c(F)c1F	i
CC(C)n1cnc2nc(CSc3ccccc3NC(=O)Cc3ccccc3)cc(=O)n21	i
CC(C)(O)C#Cc1ccc(C2CC(=O)Nc3cc4[nH]ncc4cc32)s1 (stereo not drawn)	i
CC(C)(C)c1cc(-c2nccn2Cc2ccc3c(c2)OCO3)n[nH]1	i
Cc1ncc(-c2c(-c3ccccc3)ncn2CCc2cccs2)[nH]1	+
CCN1CCN(Cc2cc(C(=O)NCc3cc(C)nn3C)no2)CC1	i
CNC(=O)c1ccc(Cn2c(=O)c3cc(OC)c(OC)cc3n(CC(=O)NC(C)C)c2=O)cc1	i
COc1ccccc1N1CCN(Cc2cc(=O)n3[nH]c(-c4cccc(C)c4)nc3n2)CC1	+
O=c1cc(CNCc2ccccc2)nc2nc(NCc3ccccc3)[nH]n12	+
COCCn1c(CNS(=O)(=O)c2ccc(C(C)C)cc2)nc2cccnc21	i
COCc1nnc(NC(=O)CN2CCCC3(C2)CN(C)C(=O)O3)s1 (stereo not drawn)	i
CN1CCN(Cc2ccc(C#CC(C)(C)O)s2)CC1C(=O)O (stereo not drawn)	i
COC(=O)CNC(=O)NCCn1c(-c2ccccc2)nc2cccnc21	+
CC(C)(C)c1ccc(-c2nc3nc(CN4CCN(c5ccc(F)cc5)CC4)cc(=O)n3[nH]2)cc1	i
Cc1ccc(NC(=O)NCCn2c(-c3ccncc3)nc3cccnc32)c(C)c1	+
SMILES	FECH inh
CCOC(=O)c1ccc(NC(=O)CN2CCN(Cc3ccc(F)cc3Cl)S2(=O)=O)cc1	i
CC(=O)N(C)c1ccc(NC(=O)CN2CCN(c3ccncc3C)CC2)cc1	i
COc1cc(Nc2cc(-n3nc(C)cc3C)ncn2)cc(OC)c1	+
O=C(NC1CC1)c1nc[nH]c1C(=O)NCC1CCCCC1	i
CCOC(=O)C1CCN(S(=O)(=O)c2cc(N3C(=O)CCS3(=O)=O)ccc2OC)CC1	i
Cc1ccc(NS(=O)(=O)c2ccc(N)c(S(N)(=O)=O)c2)cc1	+
CCc1cc(Sc2ccccc2NC(=O)c2ccc(C(F)(F)F)cc2)n2nc(C)nc2n1	i
CN1Cc2cc(-c3cc(NCCO)nc4[nH]ccc34)ccc2NC1=O	i
Cc1ccc(CN2CCCN(CC(=O)Nc3ccc(C)c(F)c3)S2(=O)=O)cc1	i
CCOC(=O)CC1COCCN1CC(=O)Nc1cc(C)ccc1F (stereo not drawn)	i
Clc1cccc(Nc2nc(NC3CCCCCC3)nc3c2cnn3-c2ccccc2)c1	i
COC(=O)c1c(NC(=O)c2cccc(Oc3ccccc3)c2)sc2c1CCN(C)C2	i
CCCn1nc(C)c(CNC(=O)c2cnc3ccccc3c2)c1C	i
COc1nc(OC)nc(-c2cc(C)ccc2OC)n1	i
O=c1[nH]nc(-c2ccncc2)n1CC1CCCCC1	i
CCCc1c(C)nc2ncnn2c1Sc1ccc(NS(=O)(=O)c2cc(OC)ccc2OC)cc1	i
CN1CCCC1CCNC(=O)CCC(=O)NC1CCCC1 (stereo not drawn)	i
CCN1C(SCC(=O)Nc2ccccc2F)=NS(=O)(=O)c2ccccc21	+
CC(C)(C)NC(=O)c1ccccc1NC(=O)CN1c2ccc(F)cc2-c2ccccc2S1(=O)=O	i
Cc1cc(N(C)C)nc(N2CCN(S(=O)(=O)c3ccc(Cl)cc3)CC2)n1	i
Cc1ccc(CC2(NC(=O)/C=C/c3cnn(C)c3)CC2)cc1	i
CCOc1ccc(S(N)(=O)=O)cc1-c1nc(C(C)C)no1	i
CCOc1ccc(S(=O)(=O)NCCn2c(-c3ccc(F)cc3)nc3cccnc32)cc1	i
CCCCN(CC)c1ncc(NS(=O)(=O)c2ccc(OC)cc2)cc1C(=O)O	i
Cc1nc2nc(C3CC3)[nH]n2c(=O)c1NC(=O)Nc1ccc(Cl)cc1	i
SMILES	FECH inh
COCCc1ncc(CN2CCN(c3ccccc3OC)C(C)(C)C2)cn1	i
COCCCNc1nc(Nc2ccc(OC)cc2)c2cnn(-c3ccccc3)c2n1	i
OC1CCCN(c2ccnc(NCCc3c[nH]c4ccccc34)n2)C1 (stereo not drawn)	i
CC(=O)Nc1c2n(c3ccc(F)cc13)CC(C)(C(=O)NC1CCCCC1)N(Cc1ccccn1)C2=O (stereo not drawn)	i
CCc1cc(Sc2ccccc2NC(=O)c2ccccc2)n2nc(C)nc2n1	i
CCOc1ccc(Nc2nc(N3CCN(c4ccccc4)CC3)nc3c2cnn3-c2ccccc2)cc1	i
COc1ccc(Cl)cc1S(=O)(=O)N1CCC(n2c(C(F)(F)F)nc3cccnc32)CC1	i
Cc1nnc(SCCNC(=O)c2cn[nH]n2)s1	i
Cc1cc(C)cc(C(=O)Nc2ccc(Nc3nc(C)cc(N4CCCC4)n3)cc2)c1	i
CCN(CC)c1ncc(NS(=O)(=O)c2ccc(OC)cc2)cc1C(=O)O	i
Cc1cccc(CN2CCCN(CC(=O)Nc3cccc(C)c3)S2(=O)=O)c1	i
Cc1cccc(C)c1NC(=O)CN1CCN(Cc2ccccc2Cl)S1(=O)=O	i
CCCc1cc(Sc2ccc(NC(=O)Nc3ccc(OC)c(OC)c3)cc2)n2ncnc2n1	i
C=Cc1ccc(Cn2c(=O)c3cnc(-c4ccc(OC)cc4)nc3n(CC)c2=O)cc1	i
O=S(=O)(NCc1nc2cccnc2n1C1CC1)c1ccc(Cl)cc1	i
Cc1nc(CN(C)C(=O)c2ccccc2-c2ncc[nH]2)no1	i
CCCc1cc(=O)n2[nH]c(CNc3cccc(C)c3)nc2n1	+
CCOc1ccc(NC(=O)NCCc2nc3cccnc3n2C2CCCCC2)cc1	i
O=C(NCc1ccccc1)c1nc[nH]c1C(=O)N1CCC(Cc2ccccc2)CC1	i
CC1(C)CNC(=O)c2nc(CCNc3cccnc3)[nH]c2C1	i
O=c1cc(CN2CCCC2)nc2nc(NCc3ccc(Cl)cc3)[nH]n12	i

Screening data as filed in PubChem.
